# Results reported in ChEMBL document CHEMBL2218924, “A broad activity screen in support of a chemogenomic map for kinase signalling research and drug discovery” (Biochem J, 2013).
# Experiments:
# [1] = molecular target: Insulin receptor (Homo sapiens) (UniProt P06213); conditions: at 1 µM
# [2] = molecular target: Insulin receptor (Homo sapiens) (UniProt P06213); conditions: at 10 µM
# [3] = molecular target: Insulin receptor (Homo sapiens) (UniProt P06213); conditions: at 1 µM; remark: listed apart in the source
# [4] = molecular target: Insulin receptor (Homo sapiens) (UniProt P06213); conditions: at 10 µM; remark: listed apart in the source
# [5] = molecular target: T1, Serine/threonine-protein kinase TBK1 (Homo sapiens) (UniProt Q9UHD2); conditions: at 10 µM
# T1 sequence (whole entry): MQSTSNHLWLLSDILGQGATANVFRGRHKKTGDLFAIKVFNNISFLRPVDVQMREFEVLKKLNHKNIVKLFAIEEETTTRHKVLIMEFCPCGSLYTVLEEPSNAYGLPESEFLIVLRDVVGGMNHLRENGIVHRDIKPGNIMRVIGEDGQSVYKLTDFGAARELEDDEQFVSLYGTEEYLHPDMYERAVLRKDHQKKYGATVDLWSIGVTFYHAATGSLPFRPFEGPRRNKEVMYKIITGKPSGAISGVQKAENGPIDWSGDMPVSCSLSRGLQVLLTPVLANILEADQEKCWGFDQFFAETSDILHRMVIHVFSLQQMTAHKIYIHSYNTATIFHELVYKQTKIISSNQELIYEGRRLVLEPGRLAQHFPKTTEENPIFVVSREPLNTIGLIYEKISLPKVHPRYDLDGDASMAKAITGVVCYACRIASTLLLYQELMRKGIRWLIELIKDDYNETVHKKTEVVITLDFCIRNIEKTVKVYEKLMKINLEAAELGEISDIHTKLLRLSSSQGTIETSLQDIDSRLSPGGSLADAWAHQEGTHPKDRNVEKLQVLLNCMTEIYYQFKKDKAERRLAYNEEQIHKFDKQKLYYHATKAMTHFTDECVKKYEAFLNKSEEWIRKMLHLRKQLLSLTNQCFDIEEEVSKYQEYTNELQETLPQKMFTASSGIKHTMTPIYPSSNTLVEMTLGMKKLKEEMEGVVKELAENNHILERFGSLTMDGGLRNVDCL
# [6] = molecular target: Insulin-like growth factor 1 receptor (Homo sapiens) (UniProt P08069); conditions: at 1 µM
# [7] = molecular target: Insulin-like growth factor 1 receptor (Homo sapiens) (UniProt P08069); conditions: at 10 µM
# [8] = molecular target: T2, Inhibitor of nuclear factor kappa-B kinase subunit alpha (Homo sapiens) (UniProt O15111); conditions: at 10 µM
# T2 sequence (whole entry): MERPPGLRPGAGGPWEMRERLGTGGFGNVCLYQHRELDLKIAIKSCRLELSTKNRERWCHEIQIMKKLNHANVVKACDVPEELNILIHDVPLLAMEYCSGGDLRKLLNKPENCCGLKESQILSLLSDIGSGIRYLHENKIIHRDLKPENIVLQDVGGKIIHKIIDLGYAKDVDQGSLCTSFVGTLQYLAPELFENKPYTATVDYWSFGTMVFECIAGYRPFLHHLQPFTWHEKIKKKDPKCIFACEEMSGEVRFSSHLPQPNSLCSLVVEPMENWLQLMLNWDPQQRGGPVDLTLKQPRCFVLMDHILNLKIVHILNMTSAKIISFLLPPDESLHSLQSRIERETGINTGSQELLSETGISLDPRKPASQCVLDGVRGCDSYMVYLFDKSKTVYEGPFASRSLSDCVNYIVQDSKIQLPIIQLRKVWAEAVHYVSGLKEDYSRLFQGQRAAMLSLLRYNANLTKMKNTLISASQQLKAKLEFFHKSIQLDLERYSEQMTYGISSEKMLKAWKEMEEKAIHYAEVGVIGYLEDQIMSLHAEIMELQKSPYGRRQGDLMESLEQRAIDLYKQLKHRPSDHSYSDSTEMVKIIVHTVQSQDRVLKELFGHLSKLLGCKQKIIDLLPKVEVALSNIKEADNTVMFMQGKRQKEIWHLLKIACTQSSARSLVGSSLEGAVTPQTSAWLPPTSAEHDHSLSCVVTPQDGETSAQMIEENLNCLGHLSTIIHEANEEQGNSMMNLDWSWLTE
# [9] = molecular target: T3, Inhibitor of nuclear factor kappa-B kinase subunit beta (Homo sapiens) (UniProt O14920); conditions: at 1 µM
# T3 sequence (whole entry): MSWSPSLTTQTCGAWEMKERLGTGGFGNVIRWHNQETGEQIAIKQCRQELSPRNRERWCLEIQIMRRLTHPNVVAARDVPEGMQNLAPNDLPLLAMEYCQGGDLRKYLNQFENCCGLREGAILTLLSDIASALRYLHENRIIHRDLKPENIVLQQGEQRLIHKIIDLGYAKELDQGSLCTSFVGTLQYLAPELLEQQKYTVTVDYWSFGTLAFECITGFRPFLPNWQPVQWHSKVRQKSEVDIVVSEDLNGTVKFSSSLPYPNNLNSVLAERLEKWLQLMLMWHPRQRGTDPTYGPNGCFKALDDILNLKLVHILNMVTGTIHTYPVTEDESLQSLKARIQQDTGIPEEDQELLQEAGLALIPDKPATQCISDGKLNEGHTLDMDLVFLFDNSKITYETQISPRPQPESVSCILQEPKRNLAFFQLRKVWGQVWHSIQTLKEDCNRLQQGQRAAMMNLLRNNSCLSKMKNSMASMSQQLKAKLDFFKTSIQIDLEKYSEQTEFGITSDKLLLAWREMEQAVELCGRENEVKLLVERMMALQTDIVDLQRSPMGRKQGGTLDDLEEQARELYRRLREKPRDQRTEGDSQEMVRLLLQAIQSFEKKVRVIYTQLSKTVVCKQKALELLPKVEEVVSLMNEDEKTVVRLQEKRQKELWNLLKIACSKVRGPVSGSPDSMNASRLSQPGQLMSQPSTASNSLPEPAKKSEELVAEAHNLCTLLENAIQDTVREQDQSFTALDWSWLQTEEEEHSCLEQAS
# [10] = molecular target: Interleukin-1 receptor-associated kinase 1 (Homo sapiens) (UniProt P51617); conditions: at 1 µM
# [11] = molecular target: Interleukin-1 receptor-associated kinase 1 (Homo sapiens) (UniProt P51617); conditions: at 10 µM
# [12] = molecular target: T4, Interleukin-1 receptor-associated kinase 4 (Homo sapiens) (UniProt Q9NWZ3); conditions: at 1 µM
# T4 sequence (whole entry): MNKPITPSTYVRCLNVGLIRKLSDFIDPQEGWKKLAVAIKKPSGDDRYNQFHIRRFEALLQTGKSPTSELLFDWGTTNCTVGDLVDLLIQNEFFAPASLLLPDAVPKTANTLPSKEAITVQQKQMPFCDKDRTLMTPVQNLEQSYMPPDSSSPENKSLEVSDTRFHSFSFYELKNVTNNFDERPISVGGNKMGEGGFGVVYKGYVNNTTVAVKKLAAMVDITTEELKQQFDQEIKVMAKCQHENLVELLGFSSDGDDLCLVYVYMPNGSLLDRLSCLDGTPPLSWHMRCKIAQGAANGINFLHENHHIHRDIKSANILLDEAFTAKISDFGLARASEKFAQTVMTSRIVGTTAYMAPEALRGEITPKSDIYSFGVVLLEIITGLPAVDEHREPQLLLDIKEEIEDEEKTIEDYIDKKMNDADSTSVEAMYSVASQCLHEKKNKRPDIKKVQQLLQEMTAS
# [13] = molecular target: T4, Interleukin-1 receptor-associated kinase 4 (Homo sapiens); conditions: at 10 µM
# [14] = molecular target: Insulin receptor-related protein (Homo sapiens) (UniProt P14616); conditions: at 1 µM
# [15] = molecular target: Insulin receptor-related protein (Homo sapiens) (UniProt P14616); conditions: at 10 µM
# [16] = molecular target: T5, Tyrosine-protein kinase ITK/TSK (Homo sapiens) (UniProt Q08881); conditions: at 1 µM
# T5 sequence (whole entry): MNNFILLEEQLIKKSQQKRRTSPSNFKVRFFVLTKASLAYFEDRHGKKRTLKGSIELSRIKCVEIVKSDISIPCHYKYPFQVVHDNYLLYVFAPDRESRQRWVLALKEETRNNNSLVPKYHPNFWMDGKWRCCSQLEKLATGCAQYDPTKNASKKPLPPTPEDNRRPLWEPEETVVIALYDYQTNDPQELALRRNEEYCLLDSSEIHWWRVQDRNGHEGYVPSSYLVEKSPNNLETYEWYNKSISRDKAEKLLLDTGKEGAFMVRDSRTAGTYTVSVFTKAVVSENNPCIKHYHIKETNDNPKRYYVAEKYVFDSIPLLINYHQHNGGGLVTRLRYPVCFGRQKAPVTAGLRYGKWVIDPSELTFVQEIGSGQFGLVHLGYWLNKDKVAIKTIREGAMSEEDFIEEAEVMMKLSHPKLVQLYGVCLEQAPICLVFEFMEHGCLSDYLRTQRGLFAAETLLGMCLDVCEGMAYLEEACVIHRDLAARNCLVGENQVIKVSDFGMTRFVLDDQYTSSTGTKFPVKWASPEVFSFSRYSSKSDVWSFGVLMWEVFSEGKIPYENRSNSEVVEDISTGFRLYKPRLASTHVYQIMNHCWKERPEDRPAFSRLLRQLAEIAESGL
# [17] = molecular target: T6, TGF-beta receptor type-1 (Homo sapiens) (UniProt P36897); conditions: at 10 µM
# T6 sequence (whole entry): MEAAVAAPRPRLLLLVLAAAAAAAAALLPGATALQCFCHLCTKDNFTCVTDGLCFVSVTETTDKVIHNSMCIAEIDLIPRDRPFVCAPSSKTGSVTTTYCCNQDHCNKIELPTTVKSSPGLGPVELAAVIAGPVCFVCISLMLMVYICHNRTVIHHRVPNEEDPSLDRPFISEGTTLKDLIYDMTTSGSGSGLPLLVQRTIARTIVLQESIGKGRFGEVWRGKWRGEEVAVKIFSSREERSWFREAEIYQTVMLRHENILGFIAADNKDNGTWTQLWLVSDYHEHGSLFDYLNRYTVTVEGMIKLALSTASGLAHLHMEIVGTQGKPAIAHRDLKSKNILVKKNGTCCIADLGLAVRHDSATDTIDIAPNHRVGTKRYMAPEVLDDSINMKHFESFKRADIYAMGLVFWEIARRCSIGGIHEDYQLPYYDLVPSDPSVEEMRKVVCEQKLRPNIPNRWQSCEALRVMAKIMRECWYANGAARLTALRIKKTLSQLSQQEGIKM
# [18] = molecular target: T2, Inhibitor of nuclear factor kappa-B kinase subunit alpha (Homo sapiens); conditions: at 1 µM
# [19] = molecular target: T6, TGF-beta receptor type-1 (Homo sapiens); conditions: at 1 µM
# [20] = molecular target: T3, Inhibitor of nuclear factor kappa-B kinase subunit beta (Homo sapiens); conditions: at 10 µM
# Insulin-like growth factor 1 receptor (Homo sapiens), sequence (P08069 31-736 limits assumed): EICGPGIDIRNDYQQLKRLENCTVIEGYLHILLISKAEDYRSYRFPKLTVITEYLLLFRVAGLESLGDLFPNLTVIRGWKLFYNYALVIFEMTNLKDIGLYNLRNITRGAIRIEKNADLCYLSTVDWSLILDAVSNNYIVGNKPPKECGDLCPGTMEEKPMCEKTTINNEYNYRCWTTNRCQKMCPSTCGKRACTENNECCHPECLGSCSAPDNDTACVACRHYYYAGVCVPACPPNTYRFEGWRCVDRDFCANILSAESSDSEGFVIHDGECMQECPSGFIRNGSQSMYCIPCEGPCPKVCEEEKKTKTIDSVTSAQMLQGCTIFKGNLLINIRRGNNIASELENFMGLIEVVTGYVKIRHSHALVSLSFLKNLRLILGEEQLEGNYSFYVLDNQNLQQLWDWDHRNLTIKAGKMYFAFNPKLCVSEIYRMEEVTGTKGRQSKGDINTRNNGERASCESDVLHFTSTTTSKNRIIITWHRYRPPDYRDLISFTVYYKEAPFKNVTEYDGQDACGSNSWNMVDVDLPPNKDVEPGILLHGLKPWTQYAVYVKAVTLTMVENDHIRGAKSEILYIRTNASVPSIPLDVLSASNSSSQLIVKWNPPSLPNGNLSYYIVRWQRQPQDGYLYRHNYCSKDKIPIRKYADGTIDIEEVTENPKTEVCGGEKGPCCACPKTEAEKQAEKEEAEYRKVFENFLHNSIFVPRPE
# Insulin-like growth factor 1 receptor (Homo sapiens), sequence (P08069 741-1367 limits assumed): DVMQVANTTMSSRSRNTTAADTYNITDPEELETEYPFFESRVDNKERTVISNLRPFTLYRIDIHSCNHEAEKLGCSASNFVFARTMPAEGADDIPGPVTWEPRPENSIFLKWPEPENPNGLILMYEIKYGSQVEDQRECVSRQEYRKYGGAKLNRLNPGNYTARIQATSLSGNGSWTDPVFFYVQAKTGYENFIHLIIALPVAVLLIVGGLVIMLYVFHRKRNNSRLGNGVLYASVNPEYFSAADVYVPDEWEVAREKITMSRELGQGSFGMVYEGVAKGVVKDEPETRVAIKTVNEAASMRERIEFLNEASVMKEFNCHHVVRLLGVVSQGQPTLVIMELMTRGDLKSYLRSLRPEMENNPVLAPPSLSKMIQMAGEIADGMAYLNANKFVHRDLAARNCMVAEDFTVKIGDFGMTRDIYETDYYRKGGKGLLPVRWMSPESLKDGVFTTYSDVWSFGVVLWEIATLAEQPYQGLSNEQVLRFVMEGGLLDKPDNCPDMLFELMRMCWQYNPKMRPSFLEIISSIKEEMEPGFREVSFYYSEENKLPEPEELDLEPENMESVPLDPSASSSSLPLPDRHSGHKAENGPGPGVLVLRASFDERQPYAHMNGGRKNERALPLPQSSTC
# Interleukin-1 receptor-associated kinase 1 (Homo sapiens), sequence (P51617 whole entry, looked up): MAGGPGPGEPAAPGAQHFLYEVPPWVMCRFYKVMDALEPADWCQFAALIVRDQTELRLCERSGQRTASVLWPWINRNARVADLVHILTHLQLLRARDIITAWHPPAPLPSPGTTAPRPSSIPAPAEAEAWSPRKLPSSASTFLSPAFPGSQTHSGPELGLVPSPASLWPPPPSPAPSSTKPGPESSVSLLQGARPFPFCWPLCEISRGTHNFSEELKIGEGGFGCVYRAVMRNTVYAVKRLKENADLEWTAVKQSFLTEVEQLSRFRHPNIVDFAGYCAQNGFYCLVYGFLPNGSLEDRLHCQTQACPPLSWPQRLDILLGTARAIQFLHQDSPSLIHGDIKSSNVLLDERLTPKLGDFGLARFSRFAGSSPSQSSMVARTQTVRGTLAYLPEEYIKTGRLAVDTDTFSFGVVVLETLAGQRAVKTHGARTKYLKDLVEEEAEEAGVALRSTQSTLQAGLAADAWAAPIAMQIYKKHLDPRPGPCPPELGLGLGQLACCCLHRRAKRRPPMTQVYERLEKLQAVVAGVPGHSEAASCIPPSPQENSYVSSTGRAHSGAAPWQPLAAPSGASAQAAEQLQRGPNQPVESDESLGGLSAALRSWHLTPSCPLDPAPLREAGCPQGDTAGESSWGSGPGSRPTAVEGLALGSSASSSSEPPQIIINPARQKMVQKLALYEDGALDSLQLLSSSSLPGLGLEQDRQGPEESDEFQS
# Insulin receptor-related protein (Homo sapiens), sequence (P14616 27-742 limits assumed): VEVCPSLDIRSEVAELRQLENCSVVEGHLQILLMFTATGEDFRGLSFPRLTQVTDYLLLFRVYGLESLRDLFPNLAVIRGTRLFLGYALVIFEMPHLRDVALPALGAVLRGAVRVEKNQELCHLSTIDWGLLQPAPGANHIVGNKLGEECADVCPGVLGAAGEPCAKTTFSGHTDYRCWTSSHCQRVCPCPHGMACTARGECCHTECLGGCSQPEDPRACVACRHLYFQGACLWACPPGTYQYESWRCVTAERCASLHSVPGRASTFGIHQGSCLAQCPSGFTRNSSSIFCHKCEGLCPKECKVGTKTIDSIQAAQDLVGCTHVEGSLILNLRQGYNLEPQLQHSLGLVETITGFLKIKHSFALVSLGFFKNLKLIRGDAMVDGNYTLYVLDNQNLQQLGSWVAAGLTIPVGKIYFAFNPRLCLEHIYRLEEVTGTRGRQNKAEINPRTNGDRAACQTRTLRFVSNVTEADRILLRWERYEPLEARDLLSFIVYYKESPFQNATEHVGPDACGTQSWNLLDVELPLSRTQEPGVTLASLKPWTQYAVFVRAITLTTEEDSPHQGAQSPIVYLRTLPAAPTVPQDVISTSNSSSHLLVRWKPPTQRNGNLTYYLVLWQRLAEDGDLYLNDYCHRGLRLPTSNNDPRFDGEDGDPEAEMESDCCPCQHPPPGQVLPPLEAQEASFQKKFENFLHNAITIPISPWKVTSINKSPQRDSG
# Insulin receptor-related protein (Homo sapiens), sequence (P14616 747-1297 limits assumed): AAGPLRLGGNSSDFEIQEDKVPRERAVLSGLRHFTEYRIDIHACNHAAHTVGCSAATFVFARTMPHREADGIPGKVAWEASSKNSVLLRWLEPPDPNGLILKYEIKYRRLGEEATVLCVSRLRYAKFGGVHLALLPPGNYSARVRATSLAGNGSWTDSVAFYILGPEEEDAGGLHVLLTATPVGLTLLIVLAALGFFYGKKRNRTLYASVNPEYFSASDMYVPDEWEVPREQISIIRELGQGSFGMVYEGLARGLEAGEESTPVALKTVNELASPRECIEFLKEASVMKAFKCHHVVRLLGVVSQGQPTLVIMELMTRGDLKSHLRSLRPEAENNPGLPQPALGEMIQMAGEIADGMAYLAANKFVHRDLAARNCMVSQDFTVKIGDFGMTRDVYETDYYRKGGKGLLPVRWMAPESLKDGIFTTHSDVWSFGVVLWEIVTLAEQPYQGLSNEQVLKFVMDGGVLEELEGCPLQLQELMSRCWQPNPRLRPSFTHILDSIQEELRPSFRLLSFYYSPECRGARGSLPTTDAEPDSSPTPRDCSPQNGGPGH
# Insulin receptor (Homo sapiens), sequence (P06213 28-758 limits assumed): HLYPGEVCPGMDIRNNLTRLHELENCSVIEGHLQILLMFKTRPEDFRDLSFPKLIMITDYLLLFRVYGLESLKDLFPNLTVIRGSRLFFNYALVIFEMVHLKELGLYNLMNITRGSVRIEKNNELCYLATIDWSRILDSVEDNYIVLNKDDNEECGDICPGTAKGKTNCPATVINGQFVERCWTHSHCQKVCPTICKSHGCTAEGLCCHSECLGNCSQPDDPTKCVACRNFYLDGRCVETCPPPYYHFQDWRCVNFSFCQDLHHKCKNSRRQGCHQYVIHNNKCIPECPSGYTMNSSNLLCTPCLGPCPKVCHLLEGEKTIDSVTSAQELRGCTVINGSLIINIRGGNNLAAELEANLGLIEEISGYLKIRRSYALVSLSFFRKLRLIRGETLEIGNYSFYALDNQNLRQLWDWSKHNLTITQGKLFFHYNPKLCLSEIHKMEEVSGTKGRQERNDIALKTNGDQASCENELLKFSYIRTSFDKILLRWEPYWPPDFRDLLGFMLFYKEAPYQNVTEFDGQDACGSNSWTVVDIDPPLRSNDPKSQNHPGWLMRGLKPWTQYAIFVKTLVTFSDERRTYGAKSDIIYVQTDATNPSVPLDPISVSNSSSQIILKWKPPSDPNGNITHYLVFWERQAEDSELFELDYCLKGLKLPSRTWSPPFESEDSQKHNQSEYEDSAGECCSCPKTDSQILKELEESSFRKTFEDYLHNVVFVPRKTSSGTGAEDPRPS
# Insulin receptor (Homo sapiens), sequence (P06213 763-1382 limits assumed): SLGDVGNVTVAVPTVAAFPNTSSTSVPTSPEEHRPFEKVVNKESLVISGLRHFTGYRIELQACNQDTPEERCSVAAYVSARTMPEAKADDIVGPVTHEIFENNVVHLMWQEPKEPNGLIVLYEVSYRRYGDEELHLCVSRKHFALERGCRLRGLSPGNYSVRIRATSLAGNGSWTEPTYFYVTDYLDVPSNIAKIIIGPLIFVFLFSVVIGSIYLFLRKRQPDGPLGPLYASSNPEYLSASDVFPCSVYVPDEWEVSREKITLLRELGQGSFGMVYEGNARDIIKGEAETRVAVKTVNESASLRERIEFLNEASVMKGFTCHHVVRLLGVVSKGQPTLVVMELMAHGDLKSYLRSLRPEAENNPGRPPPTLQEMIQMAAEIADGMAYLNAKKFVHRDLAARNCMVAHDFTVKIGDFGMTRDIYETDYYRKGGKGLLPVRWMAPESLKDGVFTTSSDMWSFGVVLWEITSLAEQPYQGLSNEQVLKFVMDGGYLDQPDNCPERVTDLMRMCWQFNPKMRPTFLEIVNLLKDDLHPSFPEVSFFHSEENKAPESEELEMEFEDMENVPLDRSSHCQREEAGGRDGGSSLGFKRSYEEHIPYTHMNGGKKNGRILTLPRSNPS
compound,measurement,setting,value
O=C(Nc1ccc(Cl)cc1)c1ccccc1NCc1ccncc1,residual activity,[1],100%
same,residual activity,[2],79%
same,residual activity,[3],102%
same,residual activity,[4],100%
CCN(CC)CCNC(=O)c1c(C)[nH]c(/C=C2\C(=O)Nc3ccc(Cl)cc32)c1C,residual activity,[5],1%
same,residual activity,[6],30%
same,residual activity,[7],3%
same,residual activity,[8],65%
same,residual activity,[9],98%
same,residual activity,[1],32%
same,residual activity,[2],6%
same,residual activity,[3],8%
same,residual activity,[4],0%
same,residual activity,[10],9%
same,residual activity,[11],0%
same,residual activity,[12],22%
same,residual activity,[13],7%
same,residual activity,[14],13%
same,residual activity,[15],0%
same,residual activity,[16],21%
O=c1c(-c2ccc(F)cc2)c(-c2ccncc2)[nH]n1-c1ccc(Cl)cc1,residual activity,[17],30%
same,residual activity,[18],131%
N#C/C(=C\c1ccc(O)c(O)c1)C(=O)NCc1ccccc1,residual activity,[5],65%
same,residual activity,[19],81%
same,residual activity,[18],104%
same,residual activity,[8],89%
same,residual activity,[2],89%
same,residual activity,[3],100%
same,residual activity,[4],85%
same,residual activity,[11],81%
same,residual activity,[13],100%
same,residual activity,[14],88%
same,residual activity,[15],85%
same,residual activity,[16],104%
COc1ccc(CNC(=O)Nc2ncc([N+](=O)[O-])s2)cc1,residual activity,[5],59%
same,residual activity,[18],111%
same,residual activity,[8],113%
same,residual activity,[9],109%
same,residual activity,[20],108%
same,residual activity,[11],103%
same,residual activity,[12],72%
same,residual activity,[13],78%
COc1cc2nccc(Oc3ccc(NC(=O)Nc4cc(C)on4)c(Cl)c3)c2cc1OC,residual activity,[5],68%
same,residual activity,[9],104%
same,residual activity,[20],102%
same,residual activity,[10],82%
same,residual activity,[14],102%
same,residual activity,[15],29%
Oc1cccc(-c2nc(N3CCOCC3)c3oc4ncccc4c3n2)c1,residual activity,[5],67%
same,residual activity,[19],82%
same,residual activity,[17],91%
same,residual activity,[14],128%
same,residual activity,[15],84%
O=C1NC(=O)C(c2cn(CCCn3ccnc3)c3ccccc23)=C1Nc1ccccc1,residual activity,[5],9%
same,residual activity,[18],112%
same,residual activity,[8],103%
same,residual activity,[10],81%
same,residual activity,[11],76%
same,residual activity,[12],45%
same,residual activity,[13],32%
same,residual activity,[14],135%
same,residual activity,[15],65%
O=C1Nc2ccccc2/C1=C\c1c(Cl)[nH]c2ccccc12,residual activity,[5],43%
same,residual activity,[17],74%
same,residual activity,[13],69%
O=C1NC(=O)c2c1c1c3ccccc3[nH]c1n1cncc21,residual activity,[5],35%
same,residual activity,[19],91%
same,residual activity,[6],45%
same,residual activity,[7],30%
same,residual activity,[18],63%
same,residual activity,[8],55%
same,residual activity,[9],94%
same,residual activity,[20],80%
same,residual activity,[1],10%
same,residual activity,[2],15%
same,residual activity,[3],31%
same,residual activity,[4],19%
same,residual activity,[10],76%
same,residual activity,[11],66%
same,residual activity,[12],61%
same,residual activity,[13],56%
same,residual activity,[14],5%
same,residual activity,[15],3%
same,residual activity,[16],85%
